Test systems include RPMI-8226 leukemia; OVCAR-8 ovarian; OVCAR-5 ovarian; OVCAR-4 ovarian; IGROV1 ovarian; HS 578T breast; NCI/ADR-RES ovarian; T-47D breast; BT-549 breast; MDA-MB-435 melanoma; SW-620 colon; MCF7 breast; HCT-116 colon; HCC-2998 colon; KM12 colon; SK-OV-3 ovarian; OVCAR-3 ovarian.
Common to all, as to experiment: NCI-60 one-dose screen, 48 h (100 = growth as untreated, 0 = no growth, -100 = all killed)
Holding throughout (details): 10 µM unless noted

The panel holds about 83,000 compounds, 20% with a hit somewhere; the sample as a whole holds those more often.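 48-hour exposure, single concentration, 96-well plates; percent growth endpoint where 0 means no net growth. Active: below 10.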 Values without a mark were called inactive. Activity calls are given as the source filed them.

In the case of `COc1ccc(C2Nc3ccccc3-n3cccc32)cc1` (centres undefined), the growth with RPMI-8226 leukemia is 89.4%; with OVCAR-8 ovarian it was 96.6%; in the experiment on OVCAR-5 ovarian, 84.9%; with OVCAR-4 ovarian, 93.6%; in the experiment with IGROV1 ovarian, 71.3%; with HS 578T breast, 93.2%. Also, the growth was 89.9% in the experiment with NCI/ADR-RES ovarian; 84.2% with T-47D breast; 97.1% with BT-549 breast; 103% with MDA-MB-435 melanoma; 100% in the experiment on SW-620 colon; 95.7% with MCF7 breast. Also, the growth in the experiment with HCT-116 colon was 94%; in the experiment with HCC-2998 colon, 103%; in the experiment on KM12 colon, 98.7%.
Take `NC(N)=Nc1ccc(S(=O)(=O)O)cc1`: the growth with RPMI-8226 leukemia was 101%; with OVCAR-8 ovarian, 107%; in the experiment on OVCAR-5 ovarian it was 99.7%; in the experiment with OVCAR-4 ovarian it was 95.5%; with SK-OV-3 ovarian it was 96.7%; in the experiment with IGROV1 ovarian, 121%. For the same molecule, the growth is 105% in the experiment with HS 578T breast; 93.6% in the experiment on NCI/ADR-RES ovarian; 114% in the experiment with T-47D breast; 119% in the experiment on BT-549 breast; 106% in the experiment on MDA-MB-435 melanoma; 103% in the experiment on SW-620 colon. The results for the growth in the experiment with MCF7 breast, in the experiment on HCT-116 colon and with KM12 colon were 102%, 107% and 116%, respectively.
Take `O=C1C=CC(=O)c2c1nc1n2CCCC1`: the growth with OVCAR-8 ovarian is 92%; in the experiment on OVCAR-5 ovarian, 112%; in the experiment with OVCAR-4 ovarian, 101%; in the experiment with SK-OV-3 ovarian, 92.5%; in the experiment on IGROV1 ovarian, 103%; with OVCAR-3 ovarian, 21%. In addition, the growth was 73.1% in the experiment with HS 578T breast; 89.6% with NCI/ADR-RES ovarian; 86.7% with T-47D breast; 95.2% with BT-549 breast; -68.5% (active) in the experiment with MDA-MB-435 melanoma; 62.3% in the experiment on SW-620 colon. For the same molecule, the growth in the experiment with MCF7 breast is 57.8%; in the experiment with HCT-116 colon, 91.9%; in the experiment on HCC-2998 colon it was 57.6%; in the experiment on KM12 colon it was 75%.
As to `NC(=S)N/N=C/c1cc(-c2cccc(N)c2)ccn1`, the growth was 21.6% in the experiment on OVCAR-8 ovarian; 46.1% in the experiment on OVCAR-5 ovarian; 47.3% in the experiment on OVCAR-4 ovarian; 27.5% in the experiment with SK-OV-3 ovarian; 16% with IGROV1 ovarian; 40.8% in the experiment with OVCAR-3 ovarian. Further, the growth is 38.1% in the experiment with HS 578T breast; 21.2% with NCI/ADR-RES ovarian; 10.8% with T-47D breast; 55.4% with BT-549 breast; 32.9% in the experiment with MDA-MB-435 melanoma; 35.6% with SW-620 colon. The results for the growth in the experiment on MCF7 breast, in the experiment on HCT-116 colon and with KM12 colon were 21.9%, 28.4% and 30%, respectively.
With `CSc1nc(NCCO)c(C#N)c(-c2cccc(N)c2)n1`, the growth in the experiment on RPMI-8226 leukemia was 99.7%; in the experiment on OVCAR-8 ovarian, 98.8%; in the experiment with OVCAR-5 ovarian, 96.2%; in the experiment with OVCAR-4 ovarian, 96.4%; with SK-OV-3 ovarian, 93%; with IGROV1 ovarian, 92%. Further, the growth with OVCAR-3 ovarian is 113%; in the experiment with HS 578T breast, 96.5%; with NCI/ADR-RES ovarian, 99.8%; with BT-549 breast, 98%; with MDA-MB-435 melanoma, 105%; in the experiment with SW-620 colon it was 103%. For the same molecule, the growth in the experiment on MCF7 breast was 94.7%; in the experiment on HCT-116 colon it was 98.9%; in the experiment with HCC-2998 colon it was 109%; in the experiment on KM12 colon it was 99.4%.
Regarding `O=C(/C=C/c1cccc(Br)c1)c1ccccc1`, the growth in the experiment on RPMI-8226 leukemia is 23.6%; with OVCAR-8 ovarian, 88.7%; with OVCAR-5 ovarian it was 83.2%; in the experiment with OVCAR-4 ovarian, 90.6%; in the experiment with IGROV1 ovarian it was 84.8%; in the experiment with OVCAR-3 ovarian it was 98.3%. Moreover, the growth in the experiment on HS 578T breast is 101%; in the experiment with NCI/ADR-RES ovarian it was 103%; with T-47D breast, 52%; in the experiment on BT-549 breast, 76.6%; in the experiment on MDA-MB-435 melanoma it was 80.9%; in the experiment on SW-620 colon, 69.9%. For the same molecule, the growth with MCF7 breast is 12.6%; with HCT-116 colon, 47.1%; with HCC-2998 colon, 96.4%; with KM12 colon, 70.9%.
As for `COc1ccc(C(=O)/C=C/c2c[n+](=O)c3ccc(F)cc3n2[O-])cc1`, the growth with OVCAR-8 ovarian is 83.5%; in the experiment on OVCAR-5 ovarian, 97.2%; in the experiment with OVCAR-4 ovarian, 106%; in the experiment on SK-OV-3 ovarian it was 106%; with IGROV1 ovarian, 133%; with OVCAR-3 ovarian it was 102%. The growth was 102% in the experiment with HS 578T breast; 101% with NCI/ADR-RES ovarian; 93.1% in the experiment with T-47D breast; 119% in the experiment on MDA-MB-435 melanoma; 109% with SW-620 colon; 98.9% in the experiment with MCF7 breast. Besides, the growth is 103% with HCT-116 colon and 104% in the experiment with HCC-2998 colon.
As to `Cc1[nH]n(-c2ccccc2)c2nc3nncc3c(-c3ccc(Cl)cc3)c12`, the growth in the experiment on RPMI-8226 leukemia was 80.6%; in the experiment with OVCAR-8 ovarian, 89.8%; in the experiment on OVCAR-5 ovarian it was 99.1%; in the experiment on OVCAR-4 ovarian, 107%; in the experiment on SK-OV-3 ovarian it was 105%; with IGROV1 ovarian, 124%. Further, the growth was 121% in the experiment on OVCAR-3 ovarian; 110% in the experiment on HS 578T breast; 93.6% with NCI/ADR-RES ovarian; 111% with BT-549 breast; 98.1% with MDA-MB-435 melanoma; 93.3% in the experiment on SW-620 colon. Moreover, the growth was 93.9% with MCF7 breast, 93.9% in the experiment with HCT-116 colon, 109% with HCC-2998 colon and 97% in the experiment on KM12 colon.
As for `O=C(NC(Cc1ccccc1)C(=O)CCl)OCc1ccccc1` (centres undefined), the growth with RPMI-8226 leukemia is 9.51% (active); in the experiment with OVCAR-5 ovarian it was 92.3%; in the experiment on OVCAR-4 ovarian it was 62.7%; in the experiment on SK-OV-3 ovarian, 87.8%; in the experiment on IGROV1 ovarian, 87.7%; in the experiment on OVCAR-3 ovarian, 76%. Also, the growth is 99.5% in the experiment on HS 578T breast; 75.1% with NCI/ADR-RES ovarian; 70.7% in the experiment on T-47D breast; 41.4% in the experiment with BT-549 breast; 16.1% with MDA-MB-435 melanoma; 48.4% in the experiment on SW-620 colon. Also, the growth in the experiment on MCF7 breast is 29%; with HCT-116 colon it was 45.9%; in the experiment with HCC-2998 colon it was 97.1%; in the experiment with KM12 colon, 89.1%.
Turning to `C=C1CCC2C3(C)COC(c4ccc(OC)cc4Br)OC3CCC2(C)C1/C=C/C1=CCOC1=O` (centres undefined), the growth was 7.47% (active) with RPMI-8226 leukemia; 79.3% with OVCAR-8 ovarian; 98.3% in the experiment on OVCAR-5 ovarian; 67.9% with OVCAR-4 ovarian; 97.5% with SK-OV-3 ovarian; 79.8% in the experiment on IGROV1 ovarian. The growth with HS 578T breast was 94.7%; with NCI/ADR-RES ovarian, 68.6%; in the experiment with T-47D breast, 41.3%; in the experiment on BT-549 breast it was 73.8%; with MDA-MB-435 melanoma, 93.7%; in the experiment on SW-620 colon, 84%. Also, the growth in the experiment with MCF7 breast was 60.7%; in the experiment on HCT-116 colon, 53.9%; in the experiment on HCC-2998 colon it was 57.9%.
Regarding `CN(C)c1ccc(C2Nc3ccccc3-n3cccc32)cc1` (centres undefined), the growth with OVCAR-8 ovarian was 94.5%; in the experiment on OVCAR-5 ovarian it was 72%; in the experiment with OVCAR-4 ovarian, 87.1%; in the experiment with SK-OV-3 ovarian it was 104%; in the experiment with IGROV1 ovarian, 55%; in the experiment on HS 578T breast, 95.5%. The growth with NCI/ADR-RES ovarian was 105%; in the experiment with T-47D breast, 55.6%; in the experiment on BT-549 breast, 99.8%; with MDA-MB-435 melanoma, 96.5%; in the experiment with SW-620 colon it was 97.6%; with MCF7 breast, 38.4%. Further, the values for the growth in the experiment with HCT-116 colon, in the experiment on HCC-2998 colon and in the experiment on KM12 colon were 97.4%, 85.2% and 97.7%, respectively.

Values taken from PubChem BioAssay (NCI).
